# Laboratory results from PubChem BioAssay (Tox21).
# Records with an inconclusive call do not appear. A call without a number means that no potency is given here. A number with no mark means an inactive call. The source made the active and inactive calls. Calls come from the whole dose curve.
# Molecular target: D(2) dopamine receptor (Homo sapiens) (UniProt P14416)
# Assay: Dopamine D2 receptor (DRD2) small molecule agonists, cell-based qHTS assay (AID 1963594); note: nearly all actives have a fitted effect of over 35% in size
# Conditions: HEK293-DRD2 cAMP HTRF, agonist mode, 30 min; series mostly up to 92.4 µM
# Source text: National Center for Advancing Translational Sciences [NCATS]
# Division of Preclinical Innovation [DPI]
# U.S. Environmental Protection Agency [EPA]
# National Institutes of Environmental Health Sciences [NIEHS]
# National Toxicology Program [NTP]
# U.S. Food and Drug Administration [FDA]
# DRD2 is the D2 subtype of the dopamine receptor, which is coupled to Gi subtype of G protein-coupled receptor. This G protein-coupled receptor inhibits adenylyl cyclase activity. The DRD2-HEK293 cell line stably expressing D2 dopamine receptor can be used for screening agonists and antagonists of interactions between D2 and its ligands. The Hek293-DRD2 cAMP assay is based on HTRF technology. It measures changes of cAMP accumulation in response to Gi coupled GPCR activation or inhibition.
# Tox21 Assay Protocol Summary:
# DRD2-Hek293 cells were dispensed at 600 cells/3uL/well in 1536-well white plates using a Multidrop Dispenser. After the assay plates were incubated at a 37 C/5% CO2 incubator for 24 h, 1 uL of Ro20-1724 at final concentration of 0.1 mM was transferred to the assay plate by a Flying Reagent Dispenser. Following Ro20-1724 addition, 23 nL of compound dissolved in DMSO, positive controls or DMSO only was added to the assay plates via Wako pintool station. The assay plates were incubated at room temperature for 10 min. Next, 1 uL of NKH477 at 200nM was added into the plates. After the assay plates were incubated at room temperature for an additional 30 min, 2.5 ul/well of cAMP-d2 and 2.5 ul/well of anti-cAMP-cryptate were added respectively into the assay plates using a Flying Reagent Dispenser. The plates were incubated at room temperature for 1 h. The fluorescence intensity in the plates was measured at 340 nm excitation and 665 & 620 nm emission by an Envision plate reader.
# Chain of D(2) dopamine receptor (Homo sapiens) (P14416 whole entry, looked up): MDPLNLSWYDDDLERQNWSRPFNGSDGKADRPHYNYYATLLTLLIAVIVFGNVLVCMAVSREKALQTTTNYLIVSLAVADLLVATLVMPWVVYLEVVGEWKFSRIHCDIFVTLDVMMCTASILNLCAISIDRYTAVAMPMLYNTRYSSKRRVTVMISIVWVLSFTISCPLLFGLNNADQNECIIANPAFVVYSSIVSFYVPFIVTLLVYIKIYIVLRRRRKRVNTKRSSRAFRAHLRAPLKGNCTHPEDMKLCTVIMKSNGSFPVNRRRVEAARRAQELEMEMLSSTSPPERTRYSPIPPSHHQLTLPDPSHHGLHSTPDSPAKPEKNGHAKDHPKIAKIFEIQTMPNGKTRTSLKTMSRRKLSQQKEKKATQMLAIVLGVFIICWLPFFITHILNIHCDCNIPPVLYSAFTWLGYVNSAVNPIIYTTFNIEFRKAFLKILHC
SMILES,Potency,activation
O=S(=O)(O)CC(O)CCl (stereo not given),inactive,–
CC(C)N=C(N)/N=C(\N)Nc1ccc(Cl)cc1,inactive,–
Cc1ccccc1C,inactive,–
Cc1onc(-c2ccccc2)c1C(=O)Cl,inactive,–
COCCOCCOCCOCCOC,inactive,–
CC/C=C\CCO,inactive,–
CC(C)CCOC(=O)c1ccccc1,inactive,–
Cc1ncc(CSSCc2cnc(C)c(O)c2CO)c(CO)c1O,inactive,–
CN(C)c1ccc(/C=C/c2ccc([N+](=O)[O-])cc2)cc1,–,-5.78% [at 8.39 µM]
CC(C)(C)OCC1CO1 (stereo not given),inactive,–
CC1=C(O)C(=O)C(C)O1 (stereo not given),inactive,–
O=C(OCCOCCO)c1ccccc1Nc1cccc(C(F)(F)F)c1,inactive,–
COc1ccc(NC(C)=O)cc1,inactive,–
CC(C)=C1CC[C@@H](C)CC1=O,inactive,–
CC[C@H]1CN2CCc3cc(OC)c(OC)cc3[C@@H]2C[C@@H]1C[C@H]1NCCc2cc(OC)c(OC)cc21,inactive,–
Nc1c2ccccc2nc2ccccc12,inactive,–
O=C(O)CCc1ccccc1,inactive,–
COC(OC)C(C)c1ccccc1 (stereo not given),inactive,–
OCCc1ccccn1,inactive,–
C=CCc1cc(OC)c(O)c(C(=O)NCCO)c1,inactive,–

SMILES,Potency,activation
CC1=CC(=O)NS(=O)(=O)O1,inactive,–
CCOCOCC,inactive,–
Clc1nc2ccccc2s1,inactive,–
Cn1cc(S(C)=O)c(=O)c2ccc(F)cc21 (stereo not given),inactive,–
CCC(C(=O)NC(N)=O)c1ccccc1 (stereo not given),inactive,–
CC(C)NC(=O)c1ccccc1N,inactive,–
OC[C@H]1O[C@@H]2O[C@H]3[C@H](O)[C@@H](O)[C@@H](O[C@H]4[C@H](O)[C@@H](O)[C@@H](O[C@H]5[C@H](O)[C@@H](O)[C@@H](O[C@H]6[C@H](O)[C@@H](O)[C@@H](O[C@H]7[C@H](O)[C@@H](O)[C@@H](O[C@H]1[C@H](O)[C@H]2O)O[C@@H]7CO)O[C@@H]6CO)O[C@@H]5CO)O[C@@H]4CO)O[C@@H]3CO,inactive,–
CCn1cc(C(=O)O)c(=O)c2cnc(N3CCNCC3)nc21,inactive,–
COC(=O)c1ccccc1C(=O)c1ccc(OCCN2CCCCC2)cc1,inactive,–
CC(=O)NCc1c(I)c(NC(C)=O)c(I)c(C(=O)O)c1I,inactive,–
OC[C@H]1O[C@@H](O[C@H]2[C@H](O)[C@@H](O)[C@H](O)O[C@@H]2CO)[C@H](O)[C@@H](O)[C@H]1O,inactive,–
CCCCCCCOC(C)=O,inactive,–
O=c1[nH]c(=O)c2cn[nH]c2[nH]1,inactive,–
Cc1occc1SSc1ccoc1C,inactive,–
NC(=O)N[C@@H](CCC(=O)O)C(=O)O,inactive,–
CCCCCCCCCCC,inactive,–
CN(Cc1cnc2nc(N)nc(N)c2n1)c1ccc(C(=O)N[C@@H](CCC(=O)O)C(=O)O)cc1,inactive,–
COc1cc(C(=O)N2CCCCCCC2)cc(OC)c1OC,inactive,–
N#CCN(CC#N)CCN(CC#N)CC#N,inactive,–
CCCCCCCCCCCCCC,inactive,–
